Data on 24 compounds can be found in PubChem BioAssay (NCATS).

Assay [1] can be described thus: qHTS to identify inhibitors of the type 1 interferon - major histocompatibility complex class I in skeletal muscle: primary screen against the NCATS Pharmaceutical Collection (AID 1347407).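 Note: luminescence of HiBiT knocked into endogenous HLA-B as interferon-induced MHC class I level.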 The method in brief:
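A qHTS format is used: 8-point, 1:5 compound series with 46 uM top final concentration, applied alongside 4 ng/ml IFN-beta to HLA-B*08:01-HiBiT knock-in myoblasts. Luminescence is measured after 24 h treatment.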

The nature of assay [2]: qHTS to identify inhibitors of the type 1 interferon - major histocompatibility complex class I in skeletal muscle: primary screen against the NCATS Mechanism Interrogation Plate v5.0 (MIPE) Libary (AID 1347411). Note: nearly all actives have a fitted effect of over 65% in size. Note: potency is the fitted concentration of half-maximal effect. Summed up:
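Luminescence from HiBiT-tagged endogenous HLA-B*08:01 served as the MHC class I read-out. CRISPR-engineered C25cl48 human myoblasts received 4.0 ng/ml IFN-beta plus compound for 24 hrs, with an 11-point, 1:3 series topping at 46 uM final.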

Assay [3] in a line: qHTS for inhibitors of adenylyl cyclases using a fission yeast platform: a pilot screen against the NCATS LOPAC library (AID 1347410). The method in brief:
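Inhibition of GNAS-stimulated AC9 activity in S. pombe was inferred from derepression of a PKA-repressed fbp1-GFP reporter, measured as cytometric fluorescence after 18 h at 30C with compounds at up to 57 µM.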

Values without a mark were called inactive. Inconclusive results are not listed. A call without a number means that no potency is given here. Active and inactive are the calls of the source. Calls come from the whole dose curve; as a rule, active = well fitted curve in the direction sought with a large enough effect; inconclusive = small, poorly fitted or top-dose-only effect, or another doubt; inactive = no such curve, though single readings can be large; an effect the other way counts as inactive or inconclusive. Non-standard residues stand in square brackets, D forms with d. Residues, ends and D or L forms follow the SMILES beside them. *: point of attachment. Sta = CC(C)C[C@H](N)[C@@H](O)CC(=O)O; Isovaleryl = CC(C)CC(=O)*

For `CC(C)[C@H](N)C(=O)OCCOCn1cnc2c(=O)[nH]c(N)nc21`, in assay [1], the Potency entry is “inactive”.

With `Cn1c(NCCN(CCO)CCCc2ccc([N+](=O)[O-])cc2)cc(=O)n(C)c1=O`, the Potency entry in assay [1] and in assay [2] was “inactive” each time.

With `Nc1ccc(S(N)(=O)=O)cc1`, the Potency entry in assay [1] and in assay [2] was “inactive” throughout.

`COC1=C(OC)C(=O)C(CCCCCCCCCCO)=C(C)C1=O`: the Potency entry in assay [1] and in assay [2] was “inactive” in each case.

Take `CCCCC(CC)COC(=O)C(C#N)=C(c1ccccc1)c1ccccc1` (stereo unspecified): the Potency result in assay [1] and in assay [2] was “inactive” throughout.

As to `Cc1ncc([N+](=O)[O-])n1CC(C)O` (stereo unspecified), the Potency result in assay [1] is “inactive”.

In the case of `O=C(O)c1cccnc1Nc1cccc(C(F)(F)F)c1`, the Potency entry in assay [1] is “inactive”. In addition, the call in assay [3] was inactive.

As for `CC1=C(C)C(=O)C(C(CCCCCC(=O)O)c2ccccc2)=C(C)C1=O` (stereo unspecified), the Potency result in assay [1] and in assay [2] was “inactive” throughout.

With `Cc1cccc(C#Cc2ccccc2)n1`, the call in assay [3] was inactive.

Consider `Cc1cc(Cl)ccc1OCCCC(=O)NO`, for which the call in assay [3] was inactive.

Take `Nc1nc(OCc2ccccc2)c2[nH]cnc2n1`: in assay [3], the result was inactive. In assay [2], the Potency entry is “inactive”.

As to `CCOC(=O)C1=C[C@@H](OC(CC)CC)[C@H](NC(C)=O)[C@@H](N)C1`, in assay [2], the Potency entry is “inactive”.

Consider `CC(C)CC(=O)N[C@H](C(=O)N[C@H](C(=O)N[C@@H](CC(C)C)[C@@H](O)CC(=O)N[C@@H](C)C(=O)N[C@@H](CC(C)C)[C@@H](O)CC(=O)O)C(C)C)C(C)C` (Isovaleryl-VV[Sta]A[Sta]-OH), for which the Potency result in assay [1] and in assay [2] was “inactive” throughout.

Turning to `O=C1c2ccccc2-c2n[nH]c3cccc1c23`, the call in assay [3] was inactive. Moreover, the Potency in assay [2] was 16.5 µM (active).

As to `O=P(O)(O)C(O)(Cn1ccnc1)P(=O)(O)O`, in assay [2], the activity change, negative = inhibition was 2.74% [at 5.1 µM].

On to `CCOc1cc(CC(=O)N[C@@H](CC(C)C)c2ccccc2N2CCCCC2)ccc1C(=O)O`, for which, in assay [2], the Potency result is “inactive”.

With `NCCCCNCCCN`, in assay [3], the compound was classed as inactive.

`O=C1NC(=O)C(c2ccccc2[N+](=O)[O-])=C1Nc1ccc(O)c(Cl)c1`: the result in assay [3] was inactive.

Consider `CCOC(=O)C1=C(O)C(=O)N(Cc2ccccc2)C1`, for which, in assay [3], the outcome was inactive. For the same compound, the Potency result in assay [2] is “inactive”.

For the compound `O=C(NOCC1CC1)c1ccc(F)c(F)c1Nc1ccc(I)cc1Cl`, the Potency result in assay [2] is “inactive”.

With `CCOC(=O)C(C)Oc1cccc2c(=O)n(CC(=O)Nc3ccc4c(c3)OCCO4)ccc12` (stereo unspecified), the compound was classed as inactive in assay [3]. The Potency entry in assay [2] is “inactive”.

As for `CCN(CC)CCOc1ccc(Nc2ncc3cc(-c4c(Cl)cccc4Cl)c(=O)n(C)c3n2)cc1`, the outcome in assay [3] was inactive.

For the compound `Clc1ccc2c(N3CCN(CCCN4CCN(c5ccnc6cc(Cl)ccc56)CC4)CC3)ccnc2c1`, the compound was classed as inactive in assay [3].

`C[C@@H](c1ncncc1F)[C@](O)(Cn1cncn1)c1ccc(F)cc1F`: in assay [3], the outcome was inactive. In addition, the Potency entry in assay [2] is “inactive”.
